Test results as given in PubChem BioAssay.
Unmarked numbers belong to inactive results. The source made the active and inactive calls.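 The calls were made as follows, unless noted: active = growth inhibition above 50% at the single 2 µM test dose, taken to imply half-maximal potency below 2 µM; inactive = the rest.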

experiment: antimalarial activity against Dd2 strain (AID 2302);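 also: 0% = DMSO untreated growth and 100% = chloroquine plus artemisinin killed control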; details: P. falciparum Dd2 in RBCs, LDH growth readout, 72 h; at 2 µM; hits give high values

SMILES	growth inhibition
CC(C)(C)C(=O)N1CCN(c2ccc([N+](=O)[O-])c(NC3CC3)c2)CC1	97% (active)
CCc1c[nH]c2c(N3CCCC3=O)cc(C(=O)N[C@@H](Cc3ccccc3)[C@H](O)CNC(C)(C)c3cccc(OC)c3)cc12	98% (active)
Cc1ccc2[nH]c(-c3ccc(/C=C/C(=O)NC4CCN(Cc5ccccc5)CC4)cc3)nc2c1C	92% (active)
Cc1ccc(C(=O)c2oc3ccc4c(C)cc(=O)oc4c3c2C)cc1	48%
COc1ccc2nccc(C(=O)NC3CCC(CCN4CCc5cc(C#N)ccc5C4)CC3)c2c1 (stereo not given)	1%
CCC(CO)NCC(O)Cn1c2ccc(Br)cc2c2cc(Br)ccc21 (stereo not given)	87% (active)
COCn1ncc2cc(-c3cccc(NC(=O)c4csc(NC(C)=O)n4)c3)ccc21	68% (active)
Cc1ccc(CNC(=O)[C@H](CCCN)Nc2nc(Nc3ccccc3)ncc2C)cc1	-4%
Cc1ccc(C(=O)Cn2nc(-c3ccc(C)c(S(=O)(=O)N4CCCC4)c3)ccc2=O)cc1	70% (active)
Cc1cc2nc(-c3ccc(/C=C/C(=O)NCc4ccc(Cl)c(Cl)c4)cc3)[nH]c2cc1C	83% (active)
CC(C)C[C@@H](CNC[C@H](CC(C)C)NC(=O)OC(C)(C)C)NC(=O)OC(C)(C)C	58% (active)
CCc1nc2ccc(C(=O)OC)nc2n1Cc1ccc2oc(-c3ccccc3N)c(Br)c2c1	75% (active)
Oc1ccc(C2CNCCc3c2cc(O)c(OCc2ccccc2)c3Cl)cc1 (stereo not given)	8%
COc1ccccc1C(=O)Nc1cccc(N2CCC(NCc3ccc(-n4cccn4)cc3)CC2)c1	30%
Fc1ccc(-c2cncc(Nc3ccncc3)n2)cc1	11%
NC(=O)c1cccc(C(=O)Nc2cccc(-c3csc(-c4nc5ccccc5[nH]4)c3)c2)c1	92% (active)
O=C(/C=C/c1ccc(C(F)(F)F)cc1)NCCCCCN1CCC(c2c[nH]c3ccccc23)CC1	22%
CCCOc1cc(OCCC)cc(-c2cc(=O)c3ccccc3[nH]2)c1	96% (active)
Cc1c(CCC#N)c(NCc2ccccc2)n2c(nc3ccccc32)c1C#N	99% (active)
CS(=O)(=O)c1ccccc1CNC(=O)c1cccc(-c2ccc(-c3nc4ccc(C(F)(F)F)cc4[nH]3)cc2)c1	7%

SMILES	growth inhibition
CCN(CCCN1CCCCC1)c1cc(C)nc(Nc2ccc(C(C)C)cc2)n1	51% (active)
CC(C)(C)OC(=O)N[C@@H](Cc1ccccc1)C(=O)Nc1cccc(-c2cccc(NC(=O)[C@H](Cc3ccccc3)NC(=O)OC(C)(C)C)c2)c1	97% (active)
OC(CNCc1ccccc1OCc1ccccc1)c1cccc(Br)c1 (stereo not given)	97% (active)
N#Cc1cc([N+](=O)[O-])ccc1-n1nc(C(N)=O)n(Cc2cccc(F)c2)c1=S	100% (active)
CCC1CN2CCc3c([nH]c4ccccc34)C2CC1CC1=NCCc2c1[nH]c1ccccc21 (stereo not given)	47%
CC1(C)N=C(N)N=C(N)N1OCCCOc1ccccc1N	95% (active)
O=C(/C=C/c1ccc(Cl)cc1)NCCCCCN1CCCC(C(=O)Nc2cccc(Cl)c2)C1 (stereo not given)	4%
COc1ccc(CN2CCC(Oc3cccc(NC(=O)c4ccc(C(F)(F)F)cc4)c3)CC2)cc1	20%
O=C(Nc1ccc(-c2cccc(-c3nc4ccc(C(F)(F)F)cc4[nH]3)c2)cc1)c1ccncc1	23%
O=C1CSc2ccc(CNC3CCN(CCc4c(Cl)cnc5ccc(Cl)cc45)CC3)nc2N1	92% (active)
Cc1ccc(NC(=O)c2nc(N3CCN(c4ccncc4)CC3)ccc2Cl)cc1F	57% (active)
O=C(/C=C/c1ccc(Cl)c(Cl)c1)NCCCCCN1CCCN(C(=O)Nc2cc(Cl)nc(Cl)c2)CC1	3%
CCc1cn2c3c(cc(C(=O)N[C@@H](Cc4ccccc4)[C@H](O)CN[C@@H](C)CC)cc13)N(C)S(=O)(=O)CC2	98% (active)
Cc1cc(NN=Cc2ccccn2)c2cc(F)ccc2n1	96% (active)
CC(=O)Nc1nc(C(=O)Nc2ccc(-c3cccc(-c4nc5ccc(F)cc5[nH]4)c3)cc2)cs1	29%
CCOc1ccc(C(=O)N2CCOC(CCN3CCC(c4ccccc4)CC3)(c3ccc(Cl)c(Cl)c3)C2)cc1 (stereo not given)	71% (active)
CN(C(=O)c1ccc(Br)cc1)c1ccccc1[N+](=O)[O-]	0%
CCCn1c(Sc2ccc(C#N)c([N+](=O)[O-])c2)nnc1-c1ccc(Cl)cc1	95% (active)
FC(F)(F)c1cccc(Nc2nc3nonc3nc2NC2C3CC4CC(C3)CC2C4)c1 (stereo not given)	100% (active)
O=C(Cc1cnc[nH]1)Nc1cccc(-c2ccc(-c3nc4ccc(C(F)(F)F)cc4[nH]3)cc2)c1	99% (active)

experiment: human hepatoma cell viability loss – ATP luminescence, cytotoxicity control for P. falciparum antimalarial project, primary screen (AID 2303;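 active = inhibition above 50%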;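 also: 0% = DMSO wells and 100% = digitonin-killed cells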); details: HepG2 viability, 24-48 h, at 10 µM, hits give high values

SMILES	inhibition
CC(C)(C)C(=O)N1CCN(c2ccc([N+](=O)[O-])c(NC3CC3)c2)CC1	8%
CCc1c[nH]c2c(N3CCCC3=O)cc(C(=O)N[C@@H](Cc3ccccc3)[C@H](O)CNC(C)(C)c3cccc(OC)c3)cc12	0%
Cc1ccc2[nH]c(-c3ccc(/C=C/C(=O)NC4CCN(Cc5ccccc5)CC4)cc3)nc2c1C	22%
Cc1ccc(C(=O)c2oc3ccc4c(C)cc(=O)oc4c3c2C)cc1	-8%
COc1ccc2nccc(C(=O)NC3CCC(CCN4CCc5cc(C#N)ccc5C4)CC3)c2c1 (stereo not given)	12%
CCC(CO)NCC(O)Cn1c2ccc(Br)cc2c2cc(Br)ccc21 (stereo not given)	18%
COCn1ncc2cc(-c3cccc(NC(=O)c4csc(NC(C)=O)n4)c3)ccc21	0%
Cc1ccc(CNC(=O)[C@H](CCCN)Nc2nc(Nc3ccccc3)ncc2C)cc1	-1%
Cc1ccc(C(=O)Cn2nc(-c3ccc(C)c(S(=O)(=O)N4CCCC4)c3)ccc2=O)cc1	-1%
Cc1cc2nc(-c3ccc(/C=C/C(=O)NCc4ccc(Cl)c(Cl)c4)cc3)[nH]c2cc1C	32%
CC(C)C[C@@H](CNC[C@H](CC(C)C)NC(=O)OC(C)(C)C)NC(=O)OC(C)(C)C	4%
CCc1nc2ccc(C(=O)OC)nc2n1Cc1ccc2oc(-c3ccccc3N)c(Br)c2c1	8%
Oc1ccc(C2CNCCc3c2cc(O)c(OCc2ccccc2)c3Cl)cc1 (stereo not given)	14%
COc1ccccc1C(=O)Nc1cccc(N2CCC(NCc3ccc(-n4cccn4)cc3)CC2)c1	9%
Fc1ccc(-c2cncc(Nc3ccncc3)n2)cc1	8%
NC(=O)c1cccc(C(=O)Nc2cccc(-c3csc(-c4nc5ccccc5[nH]4)c3)c2)c1	16%
O=C(/C=C/c1ccc(C(F)(F)F)cc1)NCCCCCN1CCC(c2c[nH]c3ccccc23)CC1	96% (active)
CCCOc1cc(OCCC)cc(-c2cc(=O)c3ccccc3[nH]2)c1	33%
Cc1c(CCC#N)c(NCc2ccccc2)n2c(nc3ccccc32)c1C#N	16%
CS(=O)(=O)c1ccccc1CNC(=O)c1cccc(-c2ccc(-c3nc4ccc(C(F)(F)F)cc4[nH]3)cc2)c1	86% (active)

SMILES	inhibition
CCN(CCCN1CCCCC1)c1cc(C)nc(Nc2ccc(C(C)C)cc2)n1	34%
CC(C)(C)OC(=O)N[C@@H](Cc1ccccc1)C(=O)Nc1cccc(-c2cccc(NC(=O)[C@H](Cc3ccccc3)NC(=O)OC(C)(C)C)c2)c1	10%
OC(CNCc1ccccc1OCc1ccccc1)c1cccc(Br)c1 (stereo not given)	-1%
N#Cc1cc([N+](=O)[O-])ccc1-n1nc(C(N)=O)n(Cc2cccc(F)c2)c1=S	6%
CCC1CN2CCc3c([nH]c4ccccc34)C2CC1CC1=NCCc2c1[nH]c1ccccc21 (stereo not given)	20%
CC1(C)N=C(N)N=C(N)N1OCCCOc1ccccc1N	70% (active)
O=C(/C=C/c1ccc(Cl)cc1)NCCCCCN1CCCC(C(=O)Nc2cccc(Cl)c2)C1 (stereo not given)	21%
COc1ccc(CN2CCC(Oc3cccc(NC(=O)c4ccc(C(F)(F)F)cc4)c3)CC2)cc1	35%
O=C(Nc1ccc(-c2cccc(-c3nc4ccc(C(F)(F)F)cc4[nH]3)c2)cc1)c1ccncc1	63% (active)
O=C1CSc2ccc(CNC3CCN(CCc4c(Cl)cnc5ccc(Cl)cc45)CC3)nc2N1	25%
Cc1ccc(NC(=O)c2nc(N3CCN(c4ccncc4)CC3)ccc2Cl)cc1F	51% (active)
O=C(/C=C/c1ccc(Cl)c(Cl)c1)NCCCCCN1CCCN(C(=O)Nc2cc(Cl)nc(Cl)c2)CC1	8%
CCc1cn2c3c(cc(C(=O)N[C@@H](Cc4ccccc4)[C@H](O)CN[C@@H](C)CC)cc13)N(C)S(=O)(=O)CC2	2%
Cc1cc(NN=Cc2ccccn2)c2cc(F)ccc2n1	9%
CC(=O)Nc1nc(C(=O)Nc2ccc(-c3cccc(-c4nc5ccc(F)cc5[nH]4)c3)cc2)cs1	86% (active)
CCOc1ccc(C(=O)N2CCOC(CCN3CCC(c4ccccc4)CC3)(c3ccc(Cl)c(Cl)c3)C2)cc1 (stereo not given)	14%
CN(C(=O)c1ccc(Br)cc1)c1ccccc1[N+](=O)[O-]	3%
CCCn1c(Sc2ccc(C#N)c([N+](=O)[O-])c2)nnc1-c1ccc(Cl)cc1	12%
FC(F)(F)c1cccc(Nc2nc3nonc3nc2NC2C3CC4CC(C3)CC2C4)c1 (stereo not given)	72% (active)
O=C(Cc1cnc[nH]1)Nc1cccc(-c2ccc(-c3nc4ccc(C(F)(F)F)cc4[nH]3)cc2)c1	10%
